Source: PubChem BioAssay
MITF inh – inhibitors of human MITF. 650,000 tested, 0.91% active. inhibition, % at 2.6 µM. O75030. AlphaScreen MITF homodimerization, bead proximity signal; in the data active means inhibition above about 50%
Target sequence (O75030 whole entry, looked up): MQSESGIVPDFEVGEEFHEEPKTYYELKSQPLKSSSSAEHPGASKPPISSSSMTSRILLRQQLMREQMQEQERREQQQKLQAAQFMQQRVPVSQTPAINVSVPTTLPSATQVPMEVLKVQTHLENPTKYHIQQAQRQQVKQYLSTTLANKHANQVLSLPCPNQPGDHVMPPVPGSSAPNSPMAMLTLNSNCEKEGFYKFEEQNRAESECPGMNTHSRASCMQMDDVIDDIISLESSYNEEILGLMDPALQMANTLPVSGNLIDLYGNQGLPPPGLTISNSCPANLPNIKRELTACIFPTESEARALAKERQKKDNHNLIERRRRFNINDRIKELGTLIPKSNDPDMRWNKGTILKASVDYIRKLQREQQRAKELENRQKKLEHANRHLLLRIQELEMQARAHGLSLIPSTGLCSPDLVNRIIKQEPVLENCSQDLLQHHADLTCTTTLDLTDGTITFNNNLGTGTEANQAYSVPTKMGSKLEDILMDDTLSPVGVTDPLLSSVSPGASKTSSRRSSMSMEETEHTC
GPR151 ag – activators of human GPR151; PathHunter beta-arrestin GPR151 cells, luminescence; 650,000 tested, 1% active; Q8TDV0; activation, % at 11.2 µM; in the data active means activation above about 4.9%
FBW7 activator – activators of human E3 ligase FBW7; AID 1259310; 650,000 tested, 0.13% active; normalized activity (activation), % at 26.1 µM; Q969H0; AlphaScreen FBW7–phospho-cyclin E peptide binding, activator screen; in the data active means normalized activity above about 1.9%;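 further: purified mutant Fbw7 with reduced substrate affinity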
TEAD-YAP block – TEAD-YAP interaction inhibition | inhibition, % at 9.12 µM | 640,000 tested, 1.4% active | HEK-TIYL cells, TEAD-Gal4/YAP UAS-luciferase luminescence | AID 1259422; in the data active means inhibition above about 32%
Of the large screens only hits and unclear results are named; the others gave an inactive call. An excerpt weighted towards active compounds, which were near 3.5% of everything screened.

CC(C)(C)c1ccc(Oc2c(C(F)(F)F)oc3c(CN4CCCC4)c(O)ccc3c2=O)cc1	TEAD-YAP block 36
O=C1c2ccc3c4c(ccc(c24)C(=O)N1CCCCO)C(=O)N(CCCCO)C3=O	TEAD-YAP block 78.9
CCOC(=O)c1[nH]c(C)c(CN(C(C)=O)c2ccc(OCC)cc2)c1C	TEAD-YAP block 52.4
O=C(c1cccc(I)c1)N1CCCc2ccccc21	FBW7 activator 2.3
CC(C)(C)OC(=O)Nc1ccccc1[N+](=O)[O-]	none
O=C(NCCc1ccc(O)cc1)c1cccc(-c2ccc(N3CCOCC3)nc2)n1	TEAD-YAP block 46.3
CC(C)Nc1ncnc2c1cnn2-c1ccc(Cl)cc1	TEAD-YAP block 56
COc1cc(/C=C2\SC(NC(C)=O)=NC2=O)cc(OC)c1OC	none
CCOc1ccc(-n2c(-c3ccccc3)c[n+]3c2CCC3)cc1	TEAD-YAP block 49.0
NC(=O)C1CCN(C(=O)c2ccc3c(=O)n(-c4ccc(F)cc4)c(SCc4ccc(Cl)cc4)nc3c2)CC1	none
Cc1nn2c(-c3ccccc3)csc2nc1=O	none
O=C(O)Cc1ccc(Nc2nccc(-c3ccccc3)n2)cc1	TEAD-YAP block 53
CCCCN(C)C(=O)Cc1c(C(=O)O)n(CC)c2ccccc12	none
Cc1csc(Sc2ccc([N+](=O)[O-])cc2C(=O)OCC(=O)Nc2cc(C)on2)n1	none
COc1ccc(NC(=O)CCN2C(=O)c3cccc([N+](=O)[O-])c3C2=O)c(OC)c1	none
O=C1CCCN1CCCNc1nc(Nc2ccncn2)nc2c1ncn2Cc1ccc(C(F)(F)F)cc1	none
Nc1nc(CC23CC4CC(CC(C4)C2)C3)cs1	none
COc1cc(CNC2CCCC2)cc(OC)c1	none
Cc1cnccc1NC(=O)c1cccs1	none
Cc1cc(NCCCN2CCCC2=O)nc(N2CCOCC2)n1	FBW7 activator 7.4
CC12CC3CC(C1)CC(C(=O)Nc1nn[nH]n1)(C3)C2	none
O=C(COC(=O)c1cc(F)c(F)cc1Cl)Nc1ccc(F)cc1	none
COCCOC(=O)c1[nH]c2c(c1C)C(=O)CC(c1ccccc1Cl)C2 (centres undefined)	TEAD-YAP block 40
c1cc(-c2cncc(N3CCOCC3)c2)nc(Nc2ccc(OCCN3CCOCC3)cc2)n1	TEAD-YAP block 78
O=C(Cn1ncc2c(=O)oc3ccccc3c21)N1CCN(c2cccc(Cl)c2)CC1	TEAD-YAP block 41
CCOCCCNC(=O)CN1CC(=O)N2CCCC2C1=O (centres undefined)	none
Oc1c(C(c2ccc(Br)cc2)N2CCOCC2)ccc2cccnc12 (centres undefined)	TEAD-YAP block 73
Cc1ccc(-n2c(=S)sc3c(=O)n(-c4ccccc4C)c(=S)[nH]c32)c(C)c1	none
COc1ccc(/C=C/C(=O)Nc2ncc(Cc3ccccc3)s2)cc1	none
CCCNC(=O)c1ccc2nc(Nc3ccc(-n4ccnc4)cc3)sc2c1	none
CCCCCc1c(C)c(C#N)c2nc3ccccc3n2c1NCCCN(CC)CC	none
O=C(c1ccc2c(=O)n(-c3ccccc3)c(=S)[nH]c2c1)N1CCOCC1	none
COc1ccccc1CC(CC(=O)O)C1CCOC(C)(C)C1 (centres undefined)	none
O=[N+]([O-])c1cccnc1N/N=C/c1ccccc1O	TEAD-YAP block 47
CCC(CC)c1nnc(NC(=O)CSc2ccccc2)s1	none
Cc1ccc2c(c1)c(=O)c1ccccc1n2CCCC(=O)Nc1cc(F)ccc1C	none
CCOC(=O)N1CCN(C(=O)C2CCN(Cc3ccc(CC)cc3)CC2)CC1	none
Clc1ccccc1-c1nc(N2CCOCC2)c2ccccc2n1	FBW7 activator 2.6
CCc1ccccc1S(=O)(=O)Cc1ccc(C(=O)NC2CCCC2)o1	none
CCN(c1ccccc1)c1nnc(NC(=O)Nc2ccc(F)cc2)s1	none
Nc1ccc2oc(-c3cc(Cl)ccc3Cl)nc2c1	none
O=C(/C=C/c1cccs1)Nc1nc(-c2cccnc2)cs1	none
c1ccc(-c2ccc(C3=NN(c4ccccc4)C(c4ccccc4)C3)cc2)cc1 (centres undefined)	none
Nc1oncc1-c1ccc(NC(=O)C2COc3ccc(F)cc3C2)cc1 (centres undefined)	TEAD-YAP block 50
O=C(Nc1nc2ccc(NC(=O)C34CC5CC(CC(C5)C3)C4)cc2s1)C1CCCCC1	TEAD-YAP block 53
COc1ccc(O)c(C2NN=C(c3ccccc3)S2)c1 (centres undefined)	TEAD-YAP block 42
Cc1ccc(-c2nc(CSCC(=O)N3CCN(c4ccccn4)CC3)c(C)o2)cc1	TEAD-YAP block 40
CCOC(=O)c1c(N)sc(C(=O)Nc2ccc3c(c2)OCO3)c1C	TEAD-YAP block 78.9
COc1ccc(OC)c(Nc2cc(C)nc3nc(C)nn23)c1	TEAD-YAP block 34
NC(=O)C(=O)N/N=C/c1cccc(O)c1O	MITF inh 56
COc1ccccc1CC(=O)Nc1cnc2cnc(-c3cc(OC)c(OC)c(OC)c3)cn12	none
Cc1ccc(/C=C/C(=O)c2ccc(N3CCOCC3)cc2)s1	TEAD-YAP block 49
COc1ccc(C(=O)N2CCN(Cc3cc(OC)c(O)c(OC)c3)CC2)cc1OC	none
Cc1ccc(C2CC(c3ccc(F)cc3)=NN2c2ccccc2)o1 (centres undefined)	FBW7 activator 1.9
COc1ccccc1C(=O)N/N=C/c1cc(Br)cc(OC)c1O	none
COc1ccc2c(c1)C1C=CCC1C(c1ccc(C(=O)O)cc1)N2 (centres undefined)	MITF inh 52.0
O=[N+]([O-])c1ccccc1Sc1nc2ccccc2[nH]1	none
CCCOC(=O)C1=C(C)N(CC)C(=O)NC1c1ccccc1[N+](=O)[O-] (centres undefined)	FBW7 activator 2.5
CNC(=O)c1ccccc1Nc1cc(Nc2ccc(C(=O)N(C)C)cc2C)ncc1C(F)(F)F	TEAD-YAP block 72.7
CN(CCc1ccccn1)Cc1ccc2c(c1)CN(Cc1cccc3nccnc13)CCO2	none
Cc1ccc(S(=O)(=O)Oc2ccccc2/C=N/NC(N)=S)cc1	TEAD-YAP block 61
CCOc1cc(/C=C2\SC(=S)N(CCCC(=O)O)C2=O)ccc1O	TEAD-YAP block 82
Cc1ccc(/C=C2\SC(=S)N(CCCC(=O)OCCN(C)C)C2=O)cc1	TEAD-YAP block 93
Cc1ccccc1NC(=O)Cn1c(C)cc(=O)c2ccccc21	TEAD-YAP block 38.8
CN(C)/C=C/C=C/C(=O)c1ccccc1N(C)C	none
COc1ccc(-c2cc3nc4c(c(NCc5cccnc5)n3n2)CCC4)cc1OC	TEAD-YAP block 36
Cc1csc2c(C#N)cc(NC(=O)c3cccs3)c(=O)n12	none
O=C(N/N=C/C=C/c1ccc([N+](=O)[O-])o1)c1cccc(O)c1	none
CNC(=O)c1ccccc1Nc1cc(Nc2ccc(C(=O)N(C)C)cn2)ncc1C(F)(F)F	TEAD-YAP block 83.6
c1ccc(Nc2nc3nonc3nc2Nc2ccccc2)cc1	TEAD-YAP block 36
O=C(c1cccc(F)c1)N1CCC(Cn2cnc3ccccc32)CC1	none
Clc1ccc(-n2ncc3c(Nc4ccc(Br)cc4)ncnc32)cc1	TEAD-YAP block 42
